In the library only some 12% were active in any assay of this set; here they are far more common.
G9a inh – inhibitors of human histone lysine methyltransferase G9a; Q96KQ7; G9a H3K9 monomethylation, AlphaScreen, 2 h; Potency, µM (series often up to 102 µM), inactives show top-dose activity, negative = inhibition, most hits filed as inhibitors; 350,000 tested, 8.8% active; further: on the % scale 0 is the no-effect control and ±100 the full control effect; nearly all actives have a fitted effect of over 75% in size
Target sequence (Q96KQ7 913-1193 limits assumed): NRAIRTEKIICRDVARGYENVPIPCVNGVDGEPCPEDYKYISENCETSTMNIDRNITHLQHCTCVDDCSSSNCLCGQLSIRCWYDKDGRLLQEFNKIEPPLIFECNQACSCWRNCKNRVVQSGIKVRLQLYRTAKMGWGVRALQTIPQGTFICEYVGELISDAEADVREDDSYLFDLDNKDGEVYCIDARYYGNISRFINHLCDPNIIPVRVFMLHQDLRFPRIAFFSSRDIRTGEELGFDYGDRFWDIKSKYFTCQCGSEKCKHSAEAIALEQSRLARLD
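G9a (20 nM) was preincubated 15 min with compound, then reacted 2 h at room temperature with 500 nM biotin-H3K9 peptide and 20 µM SAM. Monomethyl-H3K9 detected by AlphaScreen using anti-H3K9me1 antibody.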
HP1b binding inh – HP1-beta chromodomain-methylated histone interaction inhibition. Potency, µM (doses to about 114 µM), without a hit: top-dose activity change, negative = inhibition, most hits filed as inhibitors. 390,000 tested, 0.56% active. AID 540317. AlphaScreen HP1-beta / biotin-H3K9me3 peptide binding. P83916; further: nearly all actives have a fitted effect of over 70% in size
Target sequence (P83916 whole entry, looked up): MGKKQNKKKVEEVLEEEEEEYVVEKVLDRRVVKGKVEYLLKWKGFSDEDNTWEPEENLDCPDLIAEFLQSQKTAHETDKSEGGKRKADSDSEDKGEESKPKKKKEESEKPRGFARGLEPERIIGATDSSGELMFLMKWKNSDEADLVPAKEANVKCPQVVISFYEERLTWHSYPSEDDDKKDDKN
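HP1-beta protein (50 nM final) preincubated 30 min at room temperature with biotinylated H3(1-18)K9me3 peptide (50 nM) in PBS pH 7.4, 0.01% Tween-20, then compound added for 30 min. AlphaScreen streptavidin donor/nickel chelate acceptor beads (10 ug/mL final), 30 min dark, luminescence read.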
BAZ2B block – BAZ2B (human) inhibition; Q9UIF8; 360,000 tested, 4.4% active; Potency, µM (doses to about 114 µM), without a hit: at the top dose activity change, negative = inhibition, actives largely listed as inhibitors; AlphaScreen BAZ2B-H3K14Ac peptide displacement; further: on the % scale 0 is the no-effect control and ±100 the full control effect; nearly all actives have a fitted effect of over 60% in size
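AlphaScreen displacement: compounds (up to 110uM) incubated 30 min at room temperature with a preformed 50 nM BAZ2B/50 nM biotinylated H3K14Ac peptide complex in PBS pH 7.4 with Tween-20. Donor and acceptor beads at 10 ug/mL final added, 20 min light-protected before reading.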
JMJD2A Tudor inh – blocks the human JMJD2A Tudor domain; AID 504339; 390,000 tested, 4.4% active; AlphaScreen JMJD2A-Tudor / H3K4me3 peptide binding; Potency, µM (series often up to 114 µM), inactives show at the top dose activity change, negative = inhibition, usual class: inhibitors; O75164; further: on the % scale 0 is the no-effect control and ±100 the full control effect; nearly all actives have a fitted effect of over 50% in size
PLK1 PBD block – blocks phosphopeptide binding to human PLK1 polo-box domain. P53350. Plk1 PBD binding of FITC phosphopeptide, fluorescence polarization. Potency, µM, for the others: max response, negative = inhibition, usual class: inhibitors. 360,000 tested, 2.8% active. AID 720504; further: series mostly up to about 57 µM; on the % scale 0 is the no-effect control and ±100 the full control effect; nearly all actives have a fitted effect of over 65% in size
Sfp inh – Sfp phosphopantetheinyl transferase inhibition; Q9F4F7; Biochemical Sfp PPTase activity, qHTS; Potency, µM, without a hit: largest response in the series, negative = inhibition, most hits filed as inhibitors; 310,000 tested, 3.5% active; AID 1490;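 further: the enzyme is Sfp with the accession as filed and its product quenches rhodamine fluorescence; 0% = enzyme reaction without inhibitor and -100% = no enzyme wells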
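After 15 min at room temperature with compound, 15 nM Sfp received 5 uM rhodamine-CoA plus 12.5 uM BHQ-2-ybbR (50 mM Hepes pH 7.6, 10 mM MgCl2). Rate came from the fluorescence difference over 30 min, ex 525/em 598 nm.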
The depositor's hits bear a star; ? = inconclusive; nt = no result shown; [ ] = another dose, or the depositor's remark. The call rests on the fitted dose curve; in most records, active means well fitted curve in the direction sought with a large enough effect; inconclusive means small, poorly fitted or top-dose-only effect, or another doubt; inactive means no such curve, though single readings can be large; an effect the other way counts as inactive or inconclusive. Potency means the concentration at half of the fitted maximal effect.

SMILES	G9a inh	HP1b binding inh	BAZ2B block	JMJD2A Tudor inh	PLK1 PBD block	Sfp inh
CN1CCN(Cc2nc(N)nc(Nc3ccc4c(c3)OCCO4)n2)CC1	-29%	14%	50µM*	?	0%	3%
Cc1cc(C(=O)Nc2ccccc2C(=O)O)ccc1NC(=O)COc1cccc(C)c1C	5%	20%	-18%	-19%	?	20%
Nc1nnc(SCC(=O)N2CCN(Cc3ccccc3)CC2)s1	45µM*	20%	3%	-5%	-11%	-2%
Cc1nc(-c2ccc(S(=O)(=O)N3CCN(c4cccc(C(F)(F)F)c4)CC3)cc2)co1	0%[59 µM]	-1%[57 µM]	?	-18%	nt	nt
Cc1ccc(Nc2c(-c3ccccn3)nc3ccc(C)cn23)cc1	?	8%	nt	45µM*	4%	-6%
CCOC(=O)C1CCN(CC(=O)Nc2ccc(OC)c(Cl)c2)CC1	10µM*	?	50µM*	2.8µM*	-12%	-14%
C#CCOCCOCCOCCNc1nc(N2CCN(C(=O)[C@H](CCCN=C(N)N)n3cc(C(N)[C@H](C)CC)nn3)CC2)nc(N2CCN(C(=O)[C@H](CC(N)=O)n3cc(C(N)[C@@H](C)CC)nn3)CC2)n1 (stereo not given in full)	nt	81%	nt	?	?	nt
O=c1[nH]c2cc3c(cc2cc1CN(Cc1nnnn1CC1CCCO1)C1CCCC1)OCO3 (stereo not given)	13µM*	14%	-8%	-4%	-10%	0%
C#CCOCCOCCOCCNc1nc(N2CCN(C(=O)[C@H]([C@@H](C)CC)n3cc([C@@H](N)CC(C)C)nn3)CC2)nc(N2CCN(C(=O)[C@H](CCCCN)n3cc([C@@H](N)C(C)CC)nn3)CC2)n1 (stereo not given in full)	-11%[12.7 µM]	7%	79µM*	79µM*	-9%	10%
CCOC(=O)C1CCCN(C(=O)CSc2ccc(Br)cc2)C1 (stereo not given)	34%	-12%	15%	14µM*	24µM*	-1%
N#Cc1ccc(COC(=O)c2cnc(Cl)c(Cl)c2)cc1	-12%	18%	0%	4%	-1%	10%
Cc1ccccc1CNC(=O)c1ccccc1SCC(=O)NCc1ccco1	13µM*	39%	-4%	-3%	-3%	nt
COc1ccc(NS(=O)(=O)c2ccc(I)cc2)cc1N1CCN(C)CC1	nt	nt	nt	nt	nt	-12%
CC(C)Cn1c(=O)[nH]c2ccccc21	15%[59 µM]	39%	9%	-1%	3%	15%
COC(=O)c1ccc(C(NC(=O)OCc2ccccc2)/C(C)=C/[C@@H](C)C(=O)Nc2ccc(OC)cc2)cc1 (stereo not given in full)	nt	nt	nt	nt	nt	-7%
CCCc1nnc2n1N=C(c1ccc(C)cc1)CS2	79µM*	6%[57 µM]	-33%	-14%	-5%	7%
N#CC1=C(N)S[C@@H](C(=O)c2ccc(F)cc2)[C@@H]1c1cccs1	10µM*	-7%	?	?	-11%	?
CCOC(=O)c1[nH]cnc1C(=O)O	-93%[12.7 µM]	-9%	20µM*	2µM*	-11%	-6%
O=C1NC(c2ccccn2)Nc2sc3c(c21)CCC3 (stereo not given)	22µM*	11%	?	?	-25%	32µM*
COCc1nnc(NC(=O)c2ccc(S(=O)(=O)N(CC(C)C)CC(C)C)cc2)o1	-27%	57%	?	-16%	-13%	24%
O=C(/C=C/c1ccccc1)N1CCN(Cc2cc(=O)n3nc(-c4ccccc4Cl)sc3n2)CC1	14%[59 µM]	11%[57 µM]	7%	-15%	nt	nt
CCOC(=O)c1c(N)sc2c1CCC(C)C2 (stereo not given)	?	-9%	?	-22%	?	50µM*
Cc1ccsc1C(=O)N1CCC1(C)C(=O)NCC(C)(C)C (stereo not given)	nt	nt	nt	nt	-13%	nt
CCN(CC(=O)Nc1ccccc1C(F)(F)F)C(=O)Cc1ccc2c(c1)CCC2	-3%[12.7 µM]	44%	-2%	4%	0%	nt
COc1ccc(Cl)cc1NC(=S)NCCN1CCOCC1	nt	21%	-11%	-16%	-10%	-8%
SMILES	G9a inh	HP1b binding inh	BAZ2B block	JMJD2A Tudor inh	PLK1 PBD block	Sfp inh
CCn1cc(C(=O)NCc2cccnc2)c2cc(OC)c(OC)cc2c1=O	11µM*	19%	9%	-23%	-6%	2%
Cc1cccc(Nc2nc(N)nc(CCl)n2)c1	?	42%	8%	-3%	-7%	-2%
Cc1cc(C)nc(SCC(=O)c2ccc3c(c2)OCCO3)n1	-14%[12.7 µM]	31%	-3%	-12%	-1%	10%
O=c1oc2c(CN3CCCCC3)c(O)ccc2cc1-c1nc2ccccc2[nH]1	14%[12.7 µM]	44%	9%	-3%	27µM*	9%
COc1ccc(O)c(/C=N/c2sc(C)c(C)c2C#N)c1	?	?	-33%	79µM*	30µM*	?
CC1(C)CC(=O)C2=C(C1)OC1=C(C(=O)CC(C)(C)C1)C2c1cc([N+](=O)[O-])cc([N+](=O)[O-])c1O	59%[12.7 µM]	?	21%	-11%[11.4 µM]	17µM*	11µM*
CC1CCC2(CC1)NC(=O)N(CC(=O)Nc1cccc(S(=O)(=O)N3CCCCC3)c1)C2=O (stereo not given)	nt	-3%	nt	?	-18%	nt
O=c1c2ccccc2nc2n1CCO2	-3%	12%	5%	-4%	-10%	27%
CCOCCn1ccc2c(OCC(=O)Nc3cc(C(F)(F)F)ccc3Cl)cccc2c1=O	0%[59 µM]	-1%	-1%	-13%	nt	nt
CCN1CCN(c2cc(C)c3cc(NC(=O)c4ccc(Br)o4)ccc3n2)CC1	?	6%	71µM*	?	-1%	-1%
N#Cc1cccc(NC(=O)N2CC[C@@]3(CCCN(C(=O)c4cccc(F)c4)C3)C2)c1	2%[12.7 µM]	nt	nt	nt	nt	-4%
Cc1ccc(NC(=O)CSc2nc(-c3ccco3)nc3cc(=O)[nH]n23)cc1	9%[59 µM]	8%	-37%	-26%	nt	nt
COc1ccc(CN(CCc2ccccc2)Cc2ccccc2)cc1OC	?	?	79µM*	10µM*	-8%	-36%
CCN(CC)c1ccc(C(=O)Nc2cccc(F)c2)cc1	-13%[59 µM]	19%	-7%	-17%	-1%	17%
O=C(NC(=S)Nc1ccc(N2CCCCC2)cc1)c1ccco1	?	16µM*	45µM*	40µM*	-3%	0%
COc1ccc(C2=Nn3c(nnc3-c3cccc(OC)c3OC)SC2)cc1OC	nt	nt	nt	-3%	nt	12%
